Laboratory results taken from the supplement of paper PMC13380429.

Test system: Vero E6 infected with SARS-CoV-2
Assay: inhibition of SARS-CoV-2 cytopathic effect; higher = more antiviral protection, active = above 15
Conditions: 48 h

Measured: inhibition of SARS-CoV-2 cytopathic effect

CC(C)(C)NCC(O)c1cc(O)cc(O)c1 (stereo not given)
inactive: 1 nM -2.09% | 8.33 nM -0.61% | 100 nM -1.85% | 833.33 nM -0.02% | 10000 nM -0.76%

COc1ccc(COc2ccc(Cc3cnc(N)nc3N)cc2OC)cc1
inactive: 1 nM -0.78% | 8.33 nM -1.56% | 100 nM -0.01% | 833.33 nM 0.11% | 10000 nM 0.48%

C[C@]12CC[C@H](O)CC1=CC[C@@H]1[C@@H]2CC[C@]2(C)C(n3cnc4ccccc43)=CC[C@@H]12 [galeterone]
inactive: 1 nM -0.79% | 8.33 nM 0.99% | 100 nM 0.05% | 833.33 nM -5.02% | 10000 nM -6.94%

NCCCS(=O)(=O)O [tramiprosate]
inactive: 1 nM 2.5% | 8.33 nM 3.61% | 100 nM 3.29% | 833.33 nM 3.22% | 10000 nM 2.51%

Clc1ccc2c(c1)N=C(N1CCNCC1)c1ccccc1N2 [desmethylclozapine]
inactive: 1 nM 1.9% | 8.33 nM 0.8% | 100 nM 0.19% | 833.33 nM 2.8% | 10000 nM -4.43%

CCN(CC)CCNC(=O)c1ccccc1I
inactive: 1 nM 1.9% | 8.33 nM 1.7% | 100 nM 2.44% | 833.33 nM -2.04% | 10000 nM 2.51%

O=c1[nH]c2cc(C(F)(F)F)c(N3CCOCC3)cc2n(CP(=O)(O)O)c1=O
inactive: 1 nM 0.45% | 8.33 nM 0.83% | 100 nM -1.59% | 833.33 nM 1.35% | 10000 nM -2.92%

CO[C@H]1/C=C/O[C@@]2(C)Oc3c(C)c(O)c4c(O)c(c5c(nc6cc(C)ccn65)c4c3C2=O)NC(=O)/C(C)=C\C=C\[C@H](C)[C@H](O)[C@@H](C)[C@@H](O)[C@@H](C)[C@H](OC(C)=O)[C@@H]1C [rifaximin]
inactive: 1 nM 0.71% | 8.33 nM -2.16% | 100 nM -0.03% | 833.33 nM -3.72% | 10000 nM -3.3%

Cc1cc(CCCOc2c(C)cc(-c3noc(C(F)(F)F)n3)cc2C)on1 [pleconaril]
inactive: 1 nM 2.59% | 8.33 nM 0.33% | 100 nM -1.07% | 833.33 nM 0.02% | 10000 nM -1.34%

C[C@]12CCC(=O)C=C1CC[C@@H]1[C@@H]2C(=O)C[C@]2(C)C(=O)CC[C@@H]12 [adrenosterone]
inactive: 1 nM 0.47% | 8.33 nM -2.37% | 100 nM 0.08% | 833.33 nM 1.4% | 10000 nM 2.11%

COc1cc(NS(C)(=O)=O)ccc1Nc1c2ccccc2nc2ccccc12 [amsacrine]
inactive: 1 nM -2.31% | 8.33 nM 1.72% | 100 nM -0.21% | 833.33 nM -6.01% | 10000 nM -5.76%

CC[C@]1(O)C[C@@H]2CN(CCc3c([nH]c4ccccc34)[C@@](C(=O)OC)(c3cc4c(cc3OC)N(C)[C@H]3[C@@](O)(C(=O)OC)[C@H](OC(C)=O)[C@]5(CC)C=CCN6CC[C@]43[C@@H]65)C2)C1 [Vinblastine (sulfate)]
inactive: 1 nM -0.48% | 8.33 nM 1.74% | 100 nM -0.03% | 833.33 nM 0.75% | 10000 nM -0.15%

CC(=O)c1ccc2c(c1)N(CCCN1CCC(CCO)CC1)c1ccccc1S2 [piperacetazine]
inactive: 1 nM 4.15% | 8.33 nM 4.04% | 100 nM 1.55% | 833.33 nM 0.28% | 10000 nM 3.14%

c1ccc2c(c1)CN1CCCC1=N2 [desoxypeganine]
inactive: 1 nM -4.75% | 8.33 nM -3.18% | 100 nM -1.21% | 833.33 nM -2.32% | 10000 nM -1.54%

CC1(C)O[C@@H]2C[C@H]3[C@@H]4CCC5=CC(=O)CC[C@]5(C)[C@@]4(F)[C@@H](O)C[C@]3(C)[C@]2(C(=O)CCl)O1 [halcinonide]
inactive: 1 nM 2.25% | 8.33 nM 1.06% | 100 nM -0.43% | 833.33 nM -0.9% | 10000 nM -0.92%

CC(=O)N[C@H](Cc1ccc2ccccc2c1)C(=O)N[C@H](Cc1ccc(Cl)cc1)C(=O)N[C@H](Cc1cccnc1)C(=O)N[C@@H](CO)C(=O)N[C@@H](Cc1ccc(NC(=O)[C@@H]2CC(=O)NC(=O)N2)cc1)C(=O)N[C@H](Cc1ccc(NC(N)=O)cc1)C(=O)N[C@@H](CC(C)C)C(=O)N[C@@H](CCCCNC(C)C)C(=O)N1CCC[C@H]1C(=O)N[C@H](C)C(N)=O [degarelix]
inactive: 1 nM -0.25% | 8.33 nM 1.93% | 100 nM 3.06% | 833.33 nM 1.45% | 10000 nM 2.25%

CC(CC(C(N)=O)(c1ccccc1)c1ccccc1)N(C)C (stereo not given) [aminopentamide]
inactive: 1 nM -1.11% | 8.33 nM -1.56% | 100 nM -1.71% | 833.33 nM 0.24% | 10000 nM -0.57%

NC(=O)NC(=O)Cc1ccccc1 [phenacemide]
inactive: 1 nM -1.41% | 8.33 nM 0.22% | 100 nM -0.3% | 833.33 nM 0.89% | 10000 nM 0.35%

c1cc(Nc2cc(C3CC3)n[nH]2)nc(Nc2ccc3[nH]cnc3c2)n1
inactive: 1 nM -2.31% | 8.33 nM -1.82% | 100 nM -0.35% | 833.33 nM -0.79% | 10000 nM 5.62%

C#Cc1cncc([C@@H]2CCCN2C)c1 [altinicline]
inactive: 1 nM -3.46% | 8.33 nM -2.16% | 100 nM -1.9% | 833.33 nM -2.32% | 10000 nM 0.92%

CNC(=O)c1c(C)oc2cc(Oc3ncnc4cc(OC)c(OC)cc34)ccc12 [fruquintinib]
inactive: 1 nM 2.39% | 8.33 nM -2.79% | 100 nM -1.12% | 833.33 nM -3.32% | 10000 nM -0.11%

Cc1c2oc3c(C)ccc(C(=O)N[C@@H]4C(=O)N[C@H](C(C)C)C(=O)N5CCC[C@H]5C(=O)N(C)CC(=O)N(C)[C@@H](C(C)C)C(=O)O[C@@H]4C)c3nc-2c(C(=O)N[C@@H]2C(=O)N[C@H](C(C)C)C(=O)N3CCC[C@H]3C(=O)N(C)CC(=O)N(C)[C@@H](C(C)C)C(=O)O[C@@H]2C)c(N)c1=O [dactinomycin]
inactive: 1 nM -0.42% | 8.33 nM 3.96% | 100 nM -3.53% | 833.33 nM -8.77% | 10000 nM -14.8%

O=C(CCCCCCC(=O)Nc1ccccc1)NO [vorinostat]
inactive: 1 nM -0.07% | 8.33 nM 0.67% | 100 nM -0.77% | 833.33 nM -5.85% | 10000 nM -23.6%

CCN1CCN(Cc2ccc(Nc3ncc(F)c(-c4cc(F)c5nc(C)n(C(C)C)c5c4)n3)nc2)CC1 [abemaciclib]
inactive: 1 nM -2.71% | 8.33 nM -0.27% | 100 nM -1.26% | 833.33 nM 11.9% | 10000 nM 12.3%

C[C@H](c1ccc(F)cc1CCCC(=O)O)N(c1cc(F)ccc1F)S(=O)(=O)c1ccc(Cl)cc1
inactive: 1 nM -1.95% | 8.33 nM -1.39% | 100 nM -1.46% | 833.33 nM -3.65% | 10000 nM -5.49%

CN(C)c1cc(CNCC(C)(C)C)c(O)c2c1C[C@H]1C[C@H]3[C@H](N(C)C)C(O)=C(C(N)=O)C(=O)[C@@]3(O)C(O)=C1C2=O [omadacycline]
inactive: 1 nM -0.66% | 8.33 nM 0.51% | 100 nM 1.58% | 833.33 nM -0.64% | 10000 nM -1.14%

Nc1ncnc2c1C(=O)N(c1ccc([C@H]3CC[C@H](CC(=O)O)CC3)cc1)CCO2
inactive: 1 nM 4.58% | 8.33 nM 2.44% | 100 nM -0.31% | 833.33 nM 5.58% | 10000 nM 4.43%

Nc1cc(C(F)(F)F)c(-c2cc(N3CCOCC3)nc(N3CCOCC3)n2)cn1 [buparlisib]
inactive: 1 nM 2.05% | 8.33 nM 0.38% | 100 nM -0.73% | 833.33 nM -3.58% | 10000 nM -12.6%

CN(C)c1ccc2nc3ccc(=[N+](C)C)cc-3sc2c1 [methylene-blue]
inactive: 1 nM -2.26% | 8.33 nM -2.37% | 100 nM -2.19% | 833.33 nM 8.6% | 10000 nM -7.29%

CN1CC[C@H](c2c(O)cc(O)c3c(=O)cc(-c4ccccc4Cl)oc23)[C@H](O)C1 [alvocidib]
inactive: 1 nM 2.38% | 8.33 nM 1.53% | 100 nM 7.55% | 833.33 nM -19.4% | 10000 nM -9.43%

Cc1cc(C)c(NC(=O)N(Cc2ccc3c(c2)Cc2ccccc2-3)C2CCCCCC2)c(C)c1
inactive: 1 nM 0.2% | 8.33 nM 0.24% | 100 nM 1.89% | 833.33 nM 3.17% | 10000 nM -1.02%

O=C(O)[C@@H]1C[C@@H](C2CCCCC2)CN1C(=O)CP(=O)(O)CCCCc1ccccc1 [fosinoprilat]
inactive: 1 nM -0.23% | 8.33 nM -5.78% | 100 nM -5.83% | 833.33 nM 0.83% | 10000 nM 6.8%

C=CC(=O)Nc1cccc(Nc2nc(Nc3ccc(OCCOC)cc3)ncc2F)c1
inactive: 1 nM -0.6% | 8.33 nM 2.81% | 100 nM 0.54% | 833.33 nM -6.55% | 10000 nM -11.3%

N#Cc1cnc2cnc(NCc3cccnc3)cc2c1Nc1ccc(F)c(Cl)c1
inactive: 1 nM 0.87% | 8.33 nM 1.05% | 100 nM 2.35% | 833.33 nM -1.3% | 10000 nM -8.45%

C#C[C@]1(OC(C)=O)CC[C@H]2[C@@H]3CCC4=CC(=NO)CC[C@@H]4[C@H]3CC[C@@]21CC (mixture of isomers) [norgestimate]
inactive: 1 nM -3.21% | 8.33 nM 0.96% | 100 nM 1.62% | 833.33 nM -2.37% | 10000 nM -3.22%
